From PubChem BioAssay
This is a sample that favours compounds with a hit; in the whole collection about 12% have one here.
SARS PLpro yeast – inhibitors of SARS-CoV papain-like protease in yeast; S. cerevisiae expressing SARS-CoV PLpro, growth rescue; Potency, µM (series often up to 32.9 µM), without a hit: at the highest dose activity, positive = growth rescue, hits mostly activators; actives 0.19% (n = 330,000); calls by dose curve; also: 0% is about no effect; nearly all actives have a fitted effect of over 55% in size
NS1 function inh – inhibitors of influenza NS1 protein function. Potency, µM (doses to about 46.1 µM), for inactives: at the highest dose activity, positive = more growth. actives 0.4% (n = 270,000). AID 2326; calls by dose curve; also: actives are rising curves; nearly all actives have a fitted effect of over 50% in size
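In this qHTS, NS1 from influenza A is expressed in budding yeast, where it slows growth. Cells are switched from glucose to 2% galactose medium (pH 6.0, -URA), treated with compound, and growth recovery is read at OD600.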
Pf growth 96h – P. falciparum growth inhibition at 96 hours; Potency, µM (titrated, usually from 28.7 µM), without a hit: at the top dose activity change, negative = inhibition, actives largely listed as inhibitors; P. falciparum luciferase reporter growth, 96 h; actives 6.9% (n = 320,000); also: % is scaled to controls: 0 for no effect and ±100 for the full control effect
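Erythrocytes infected with luciferase-expressing P. falciparum were dispensed at 2% hematocrit and 0.05% parasitemia (final), then incubated with compounds 96 hours at 37 C in 5% CO2. Luminescence after detection reagent addition reported growth.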
HCV inh – inhibitors of hepatitis C virus infection; Potency, µM (series often up to 41.8 µM), for the others: at the top dose activity change, negative = inhibition, most hits filed as inhibitors; Huh7.5.1 HCVcc-Cre infection, luciferase reporter, 44 h; actives 3.4% (n = 340,000); also: % is scaled to controls: 0 for no effect and ±100 for the full control effect
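HCVcc-Cre virus at an moi near 0.5 was added right after compound to cells cultured 4 h from seeding (1,000 cells/well). Luciferase activity was determined 44 h later, 15 min after substrate addition at RT.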
AMA1 RON2 block – inhibitors of Plasmodium falciparum AMA1-RON2 interaction. Potency, µM (highest dose often 58.2 µM), for the others: at the top dose activity change, negative = inhibition, actives largely listed as inhibitors. AID 720542. actives 0.2% (n = 360,000). AlphaScreen AMA1-biotinylated RON2 peptide binding;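 also: 0% = vehicle wells and -100% = peptide control; nearly all actives have a fitted effect of over 45% in size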
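AMA1 (3D7) with his tag at 25 nM final met compounds first, then biotinylated RON2 peptide at 25 nM; detection used donor plus acceptor beads, 10 µg/mL apiece, read by AlphaScreen after 30 min at room temperature.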
Pf growth 48h – P. falciparum growth inhibition at 48 hours (one generation); Potency, µM (top dose mostly 28.7 µM), for inactives: at the highest dose activity change, negative = inhibition, hits mostly inhibitors; AID 504832; actives 5.9% (n = 310,000); P. falciparum luciferase growth in erythrocytes, 48 h; also: % is scaled to controls: 0 for no effect and ±100 for the full control effect
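Cell-based growth assay: transgenic P. falciparum expressing firefly luciferase, cultured in red cells within RPMI 1640 containing 0.5% w/v Albumax, 24 mM bicarbonate and gentamycin. A drop in luciferase activity indicates inhibition.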
Active calls of the source: *; ? = inconclusive; . = no result shown; [ ] = dose if it differs, or a comment. Unless noted, calls follow the shape of the dose curve; as a rule, active = well fitted curve in the direction sought with a large enough effect; inconclusive = small, poorly fitted or top-dose-only effect, or another doubt; inactive = no such curve, though single readings can be large; an effect the other way counts as inactive or inconclusive. Potency is read from the fitted curve at half-maximal effect.

SMILES	SARS PLpro yeast	NS1 function inh	Pf growth 96h	HCV inh	AMA1 RON2 block	Pf growth 48h
Cc1ccccc1C(=O)N1CCN(S(=O)(=O)c2ccccc2)CC1	-3%	8%	13µM*	30%	3%	-1%
CCCCNC(=O)N(O)C1N(CCCC)C(=O)N(CC(=O)OC)C1(C)C (stereo unspecified)	-23%	0%	5.2µM*	0%	2%	-9%
Cc1onc(-c2c(Cl)cccc2Cl)c1C(=O)Nc1ccc(N2CCOCC2)cc1	1%	2%	?	-20%	-8%	?
Cc1ccc([N+](=O)[O-])cc1NC(=O)CN(C(=O)c1ccccc1Cl)C1CCCCC1	6%	9%	0%	?	-2%	?
Cc1cc(C)n(CC(=O)NNC(=O)COc2ccc(Br)cc2F)n1	-3%	.	.	-11%	117%[11.6 µM]	.
Cc1ccccc1SCC(=O)OCC(=O)N(C)c1c(N)n(Cc2ccccc2)c(=O)[nH]c1=O	3%	.	?	1%	-18%	34%
CCC(CC)C(=O)N(CCc1ccc(OC)cc1)Cc1nc2ccccc2c(=O)[nH]1	-13%	-10%	12µM*	22µM*	46%	.
O=C(Nc1cccc(-c2cn3ccccc3n2)c1)c1cccc(Cl)c1	-20%	-6%	?	11µM*	-11%	?
O=C1Nc2cc(Br)ccc2C1(O)c1ccccc1O (stereo unspecified)	0%	0%	?	-6%	5%	?
O=C(NCCCc1ccccc1)c1cccc(NC(=O)C2CCCCC2)c1	.	.	.	4.5µM*	16%	.
CCOC(=O)[C@H]1[C@H]2COc3ccc(OC)cc3[C@@H]2N2C(=O)CN(Cc3ccc(Cl)cc3)C(=O)[C@@]12C	1%	.	?	?	-2%	15µM*
COc1ccc(N(CC(=O)NCc2ccccc2Cl)S(=O)(=O)c2c(C)noc2C)cc1	-3%	-10%	?	?	-7%	?
CN1c2c(nc(N)[nH]c2=O)NCC1CNc1ccc(C(=O)NC(CCC(=O)O)C(=O)O)cc1 (stereo unspecified)	.	.	19%	.	.	9%
COc1ccc(-n2c(SCC(=O)Nc3ccc(C(N)=O)cc3)nc3c([nH]c4ccccc43)c2=O)cc1OC	0%	17%	12µM*	11µM*	-1%	?
COc1cccc(OCC(=O)Nc2c3c(nn2-c2ccc(F)cc2)CS(=O)(=O)C3)c1	?	5%	2%	.	5%	66%
Cc1cccc(-n2c(SCC(=O)O)nc3sc4c(c3c2=O)CCCC4)c1	-2%	3%	33%	8%	4%	-8%
Cc1ccc(S(=O)(=O)N(C)c2ccc(C(=O)NCC(c3cccs3)N3CCOCC3)cc2)cc1 (stereo unspecified)	-1%	2%	10µM*	.	-5%	?
O=C(CSc1nnc(-c2ccc(O)cc2)o1)Nc1ccccc1Br	-1%	5%	?	3%	4%	32%
COC(=O)C1=C(C)NC(C)=C(C(=O)OC(C)(C)CN(C)CCC(c2ccccc2)c2ccccc2)C1c1cccc([N+](=O)[O-])c1 (stereo unspecified)	.	.	3µM*	.	.	1.5µM*
CN(C(=O)CN1C(=O)/C(=C/c2ccc(F)cc2)SC1=S)C1CCS(=O)(=O)C1 (stereo unspecified)	3%	-2%	20%	17%	7%	-1%
CCCCCCCCCCCCCCCC(=O)OCC(COP(=O)(O)OCC[N+](C)(C)C)OC(=O)CCCCCCCCCCCCCCC (stereo unspecified)	.	.	-11%	.	.	-4%
COc1ccc(OC)c(-c2nc(C(=O)NCC3CCCO3)cc3c2[nH]c2ccccc23)c1 (stereo unspecified)	-26%	8%	?	10µM*	43%	?
CCCCn1c(N)c(N(CC(C)C)C(=O)CCCc2nc3ccccc3c(=O)[nH]2)c(=O)[nH]c1=O	1%	.	1%	5%	5%	5%
CN(C)NC(=O)c1ccc([N+](=O)[O-])s1	-1%	1%	12µM*	-3%	-4%	10µM*
CCn1ccnc1CN(C)Cc1cn(-c2ccc(C)cc2)nc1-c1ccc(F)cc1	-1%	0%	19%	?	-3%	0%
SMILES	SARS PLpro yeast	NS1 function inh	Pf growth 96h	HCV inh	AMA1 RON2 block	Pf growth 48h
COc1ccc(C(=O)OCC(=O)Nc2ccc(OC(F)F)cc2)c(OC)c1	-1%	-15%	.	?	5%	4%
Cc1sc(NC(=O)CN(Cc2ccc(F)cc2)C(=O)C(C)(C)C)c(C(N)=O)c1C	11%	5%	7.4µM*	3%	60%	-23%
CC(C)Cc1nc2ccccc2n1CCc1ccccc1	-15%	-19%	6.6µM*	6%	3%	9.3µM*
CCCc1cc(=O)oc2cc(C)cc(OC(C)C(=O)NCC(O)c3ccccc3)c12 (stereo unspecified)	-3%	1%	?	-28%	3%	0.47µM*
S=C(NCCc1ccccc1)Nc1cccc2cnccc12	-2%	.	4%	?	1%	-2%
CC(=O)c1c(C)[nH]c(C(=O)NCCN2CCC(C)CC2)c1C	7%	-2%	12µM*	-13%	8%	-5%
O=C1CC[C@H](NC(=O)c2ccccc2)C(=O)N1	.	6%	.	.	.	.
Cn1c(=O)c2sccc2n(Cc2cccc(Br)c2)c1=O	-6%	0%	?	11µM*	4%	31%
CCCNc1nc(-c2cc(-c3ccc(Cl)cc3)on2)cc(C(C)C)n1	0%	3%	42%	15%	18%	16%
Cc1ccc(S(=O)(=O)N(C(=O)c2ccco2)c2cc3sc(=O)oc3c3ccccc23)cc1	6%	27%	12µM*	-2%	-4%	10µM*
Cc1ccc(Cn2c(N3CCN(C)CC3)nc3c2c(=O)[nH]c(=O)n3C)cc1	3%	2%	12%	8%	5%	-15%
CCN(CC)CCOc1ccccc1OC	0%	0%	3%	.	-5%	4%
Cc1c(C=C2C(=O)N(C)C(=S)N(C)C2=O)c2ccccc2n1CC(=O)NCC1CCCO1 (stereo unspecified)	4%	2%	12µM*	4%	2%	?
Cc1nn(CC(=O)Nc2c(F)c(F)cc(F)c2F)c(=O)c2cccn12	.	8%	-7%	-1%	-7%	-9%
O=C(N/N=C/c1ccc2cccnc2c1)c1nc2ccccc2c(=O)[nH]1	0%	-3%	41%	14%	-12%	46%
